Compound activity deposited in PubChem by National Center for Advancing Translational Sciences (NCATS).
HCMV inh = inhibitors of human cytomegalovirus | HFF cells, HCMV-luciferase reporter, 72 h; stronger effect = lower value | 4.5% of 410,000 active | activity change, negative = inhibition, % at 57.5 µM | AID 1259415; in the data active = activity change below about -60%; inconclusive = no clear call, values can overlap the other calls; inactive = above about -39%
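After 16 h attachment at 37C, HFF cells received test compound and HCMV-luciferase (1 PFU/cell); reporter luminescence read 72 h later, data normalized against buffer-only and known inhibitor Salinomycin.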
HCV inh = blocks hepatitis C virus. Huh7.5.1 HCVcc-Cre infection, luciferase reporter, 44 h. Potency, µM (highest dose often 41.8 µM), for the others: top-dose activity change, negative = inhibition, usual class: inhibitors. 3.4% of 340,000 active; active = well fitted inhibition curve with a large enough effect; inconclusive = small, poorly fitted or top-dose-only effect, or another doubt; inactive = no such curve, though single readings can be large or run the other way; note: potency is the fitted concentration of half-maximal effect
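Reporter virus HCVcc-Cre (~0.5 moi) infects cells exposed to compound; seeding density 1,000 cells/well with 4 h settling beforehand. Luminescence, 15 sec read, taken 44 h post-infection following a 15 min RT substrate incubation.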
Vaccinia Venus = vaccinia inhibition (Venus reporter). Vaccinia virus Venus reporter expression, fluorescence. Potency, µM (top dose mostly 36.5 µM), without a hit: at the top dose activity change, negative = inhibition, usual class: inhibitors. 0.46% of 330,000 active. AID 720580; calls by dose curve; tested in A549 cells; note: potency is the fitted concentration of half-maximal effect; nearly all actives have a fitted effect of over 30% in size
FMDV antiviral = antivirals against foot and mouth disease virus. FMDV antiviral cell-based qHTS. 1.2% of 410,000 active. Potency, µM (top dose mostly 57.9 µM), for the others: at the highest dose activity change, negative = inhibition, hits mostly inhibitors; calls by dose curve; tested in HEK293T cells; note: read-out not given here; potency is the fitted concentration of half-maximal effect; nearly all actives have a fitted effect of over 45% in size
VACV mCherry inh = vaccinia inhibition (mCherry reporter); Vaccinia virus mCherry reporter infection, fluorescence; Potency, µM (titrated, usually from 36.5 µM), for the others: at the top dose activity change, negative = inhibition, most hits filed as inhibitors; 0.63% of 310,000 active; AID 720579; calls by dose curve; tested in A549 cells; note: potency is the fitted concentration of half-maximal effect; nearly all actives have a fitted effect of over 35% in size
An asterisk follows results filed as active; i = inactive; ? = inconclusive; · = no result shown; ! = a repeat was not active; [ ] = another dose, or the depositor's remark. The list is not random: actives were taken first. Their share in the collection is about 7.3%. % is set by controls: 0 for no effect and ±100 for the full control effect.

SMILES | HCMV inh | HCV inh | Vaccinia Venus | FMDV antiviral | VACV mCherry inh
Cc1cc2c(NC3CCCCC3)ncnc2s1 | ? | 10µM* | -22% | 0% | -7%
Cc1ccc(-c2noc(CCCC(=O)NC3CCCC3)n2)cc1 | -80* | ? | -6% | -26% | -16%
COc1ccc(CCNc2cc(C)nc3c(-c4ccc(Cl)cc4)cnn23)cc1OC | 34 | ? | -22% | -28% | -27%
COc1ccc(NC(=O)c2cc(C)no2)cc1Cl | -33 | -8% | -11% | 21% | i
Cc1cccc(OCC(=O)Nc2ccc3c(c2)nc(CCN2CCN(C)CC2)n3C)c1 | ? | -19% | · | -21% | ·
Cc1ccc(-n2nnnc2SCc2nnc(-c3ccccc3Br)o2)c(C)c1 | -64* | ? | -20% | · | -14%
Nc1nc(SCC(=O)Nc2cccc(C(F)(F)F)c2)n[nH]1 | 5 | · | 0% | -11% | i
COc1ccc(C(=O)NCC(=O)N/N=C/c2ccco2)cc1OC | 13 | -5% | 5% | -2% | -8%
O=C(Nc1ccc2oc(-c3ccccc3)nc2c1)c1ccncc1 | -36 | 10µM* | -6% | ? | ·
COc1ccc(/C=N/NC(=O)c2[nH]c(C)c(C(=O)N/N=C/c3ccc(OC)cc3)c2C)cc1 | -35 | ? | -12% | ? | i
CC(C)Cc1nn2c(=O)cc(COC(=O)c3cccc(NC(=O)c4cccs4)c3)nc2s1 | -36 | · | -13% | -1% | i
COc1ccc(/C=C/C(=O)c2ccc([N+](=O)[O-])o2)cc1 | 44 | 18% | ? | 25µM* | ?
Cc1ccc(NC(=O)CSc2n[nH]c(-c3ccco3)n2)c(C)c1 | -37 | 11% | -2% | 11% | -5%
CCc1ccc(-c2nc(CN3CCC(C(=O)N4CCN(c5ccccn5)CC4)CC3)c(C)o2)cc1 | -16 | 11µM* | · | 25µM* | ·
COc1cc(/C=N/O)ccc1OCc1ccc(Cl)cc1 | 137 | · | · | · | ·
CCOC(=O)N1CCC(N(C(=O)Nc2ccc(Cl)c(Cl)c2)C(C)CC)CC1 (configuration not stated) | ? | 10µM*! | -27% | · | -8%
CC(OC(=O)c1ccc(-c2ccc(O)cc2)cc1)C(=O)NC1CCCCC1C (configuration not stated) | 3 | 13µM* | -16% | 0% | -24%
COC(=O)c1c(N)n(-c2cc(Cl)cc(Cl)c2)c2nc3ccccc3nc12 | -7 | · | -5% | -15% | -11%
Cc1ccc(-c2nc3ccccc3[nH]2)cc1NC(=O)c1ccc2c(c1)OCO2 | -9 | 11µM* | -19% | 1% | -23%
CC1(C)CCC[C@]2(C)[C@H]3CC(=O)O[C@]3(C)CC[C@@H]12 | -14 | 15% | -1% | -20% | -10%
O=C(COC(=O)c1cc[n+]([O-])cc1)Nc1cc([N+](=O)[O-])ccc1Cl | -6 | -7% | -8% | -25% | -12%
CCC(=O)N1[C@H](C(=O)NC2CCCC2)[C@@H](CO)[C@@H]2Cn3c(cccc3=O)[C@@H]21 | -6 | · | · | · | ·
O=C(c1cc(COc2ccc(F)cc2Cl)on1)N1CCCC(c2ccccc2)C1 (configuration not stated) | -37 | ? | -11% | -25% | -6%
O=c1cc(-c2ccccc2)nc2cc(-c3ccc(F)cc3)[nH]n12 | 44 | 0% | ? | 22% | -26%
COc1ccc(C(=O)NC2CCCCC2)cc1S(=O)(=O)N1CCOCC1 | 30 | 15% | -5% | 5% | -4%
SMILES | HCMV inh | HCV inh | Vaccinia Venus | FMDV antiviral | VACV mCherry inh
CCN(CC)C(=O)C1CCCN(c2ncnc3c2cnn3-c2cccc(C)c2)C1 (configuration not stated) | -37 | ? | -26% | 14µM* | -14%[1.46 µM]
O=C(O)CCN1C(=O)c2ccc(NC(=O)CCc3ccccc3)cc2C1=O | 45 | 0% | · | -1% | ·
C/C(=N\O)c1ccc2c3ccccc3n(C)c2c1 | 56 | ? | · | 36% | ·
Cc1ccc(C)c(CSc2nc3ccncc3n2CC(=O)Nc2ccc(N(C)C)cc2)c1 | -21 | · | -6% | -27% | -10%
COc1cc(NC(=O)c2cccc3c2C(=O)N(C2CCCCC2)C3)cc(OC)c1OC | -91* | 6.3µM* | -7%[7.34 µM] | ? | -8%[7.34 µM]
COc1ccccc1NS(=O)(=O)c1ccc2oc(SC)nc2c1 | 2 | ? | -22% | -10% | -22%
CC1(Oc2ccc(Cl)cc2)CCN(Cc2ccc(-c3ccccn3)cc2)C1 (configuration not stated) | -82* | · | -2% | -22% | -4%
CC(NC1=CC(=O)c2cccnc2C1=O)C(O)c1ccccc1 (configuration not stated) | -99* | ? | 10µM* | 28µM* | ?
O=C(NNc1c2ccccc2nc2ccccc12)C(O)c1ccccc1 (configuration not stated) | 0 | ? | · | -9% | ·
CCc1nc2ccccc2c(C(=O)OCC(=O)NCc2ccco2)c1C | -9 | ? | -9% | -19% | -17%
COc1ccc(-n2cc(-c3ccccc3)c3c(N4CC(C)OC(C)C4)ncnc32)cc1 (configuration not stated) | 14 | ? | -9% | 22µM* | -8%
CC(C)(C)OC(=O)N1CCC(NC(=O)c2[nH]cnc2C(=O)Nc2ccc(Cl)cc2)CC1 | ? | 15% | 14µM* | -29% | -28%
Fc1ccc(CSc2ncnc3sc4c(c23)CCCC4)cc1 | 72 | 11µM* | · | -4% | ·
Cc1ccc(C(=O)NCc2ccncc2)cc1S(=O)(=O)N1CCCCC1 | ? | · | -13% | 9% | -4%
CCOc1ccccc1-n1c(N)c(C(=O)OC)c2nc3ccccc3nc21 | 15 | · | -4% | -8% | 3%
CCOC(=O)C1=CCN(S(=O)(=O)c2ccccc2F)C1c1ccccc1 (configuration not stated) | -15 | · | -11% | -14% | i
CCOc1ccc(C(=O)/C=C/c2cc(OC)c(OC)c(OC)c2)cc1 | -88* | -27% | ? | ? | ?
CCN(c1ccccc1)S(=O)(=O)c1ccc2ccccc2c1 | -20 | 5.6µM* | 1% | 20% | -7%
Cc1c(C(=O)N(C)C2CCOC2)sc2ncnc(NCC3(c4ccccc4)CCOCC3)c12 (configuration not stated) | · | · | -2% | -17% | -1%
Cc1nn(-c2ccccc2)c2c1C(O)n1c(nc3ccccc31)S2 (configuration not stated) | 40 | 11µM* | -12% | · | i
O=C(CSC1c2ccccc2-c2ccccc21)N/N=C/c1ccccc1O | -96* | ? | · | ? | ·
O=[N+]([O-])c1ccc(Nc2c3ccccc3nc3ccccc23)cc1 | -90* | -9% | ? | -23% | ?
C=C(C)c1cccc(C(C)(C)NC(=O)Nc2ccc(C(N)=O)cc2)c1 | -67* | -18% | -14% | ? | i
COc1ccc(NS(=O)(=O)c2cccc(C(=O)NNC(=O)c3ccccc3O)c2)cc1 | -94* | ? | -10% | 12% | ?
